Consider 39 compounds from PubChem BioAssay (NCI).

The panel holds about 83,000 compounds, 20% with a hit somewhere; the sample as a whole holds those more often.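 Negative percent growth values reflect cell death: -40 means 40% of the cells present at the start died, and -100 means all died.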 Active and inactive are the calls of the source. How the source made its calls: active means growth percent below 10; inactive means the rest.

One assay deals with SK-OV-3 ovarian. Kind of assay: NCI-60 one-dose screen, 48 h (100 = growth as untreated, 0 = no growth, -100 = all killed). As to conditions: 10 µM unless noted.
As to `Cc1ccc2c(C3C(C#N)=C(N)Oc4cc5ccccc5cc43)cc(=O)oc2c1` (stereo not given), the growth is 28.3% (inactive). Regarding `Oc1ccc(Cl)cc1Sc1cc(Cl)ccc1O`, the growth was 106% (inactive). The same measure, in the same setting: the same measure for `CCc1cccc(-c2ccccc2)c1`: 103% (inactive); for `CCCCNc1cc(C(=O)O)cc(S(N)(=O)=O)c1Oc1ccccc1`: 108% (inactive). `CC(C)Cn1cnc2c3ccccc3nc(NCn3nc(-c4cc(Cl)cc(Cl)c4Cl)oc3=S)c21`: the growth was 109% (inactive). On the same count and under the same terms, the same measure for `Clc1ccc2c(c1)nnn1c3ncccc3c(Br)c21`: 51.3% (inactive); for `Cc1ccc(-c2nc3c(N=Nc4ccc(S(N)(=O)=O)cc4)c(N)nn3c(N)c2C#N)cc1`: 63.8% (inactive); for `O=C(C[n+]1ccccc1Cl)c1ccc2c(c1)CCCC2`: 99.7% (inactive).

`COc1ccc(C2CC(c3cc(Cl)c(C)cc3OC)=NN2c2ccc(S(N)(=O)=O)cc2)cc1OC` (stereo not given): the growth is 116% (inactive). With `CCN(CC)c1ccc(C2CC(c3cc(OC)c(OC)c(OC)c3)=NN2)cc1` (stereo not given), the growth was 5.94% (active).

As for `COC(=O)CCCNS(=O)(=O)c1cc(C(=O)Nc2ccc(NC(=O)c3cc(S(=O)(=O)NCCCC(=O)OC)c(O)c(O)c3O)cc2)c(O)c(O)c1O`, the growth is 83.8% (inactive). In the case of `CC(NCCC(c1ccccc1)c1ccccc1)c1ccccc1` (stereo not given), the growth was 99.1% (inactive). Still for that read-out and setting: the same measure for `CC/C(=C(\CC)c1ccc(OCCN(CC)CC)cc1)c1ccc(OCCN(CC)CC)cc1`: 64.2% (inactive); for `Cc1ccc(N(CC2=NCCN2)c2cccc(O)c2)cc1`: 105% (inactive); for `COc1ccc(C[C@H](N)C(=O)N[C@@H]2[C@@H](CO)OC(n3cnc4c(N(C)C)ncnc43)[C@@H]2O)cc1` (stereo not given in full): -25.3% (active).

Regarding `CC1=C2C(=C[C@@](C)(CO)[C@@H]2OC(=O)N(C)CCN(C)C(=O)OC(C)(C)C)C(=O)[C@](C)(O)C12CC2`, the growth is 35.3% (inactive). Turning to `CC(=O)N1N=C(CCC(=O)c2nc3ccc([N+](=O)[O-])cc3[nH]2)OC1c1ccc(O)cc1` (stereo not given), the growth is 75.3% (inactive).

As for `CC1CCc2cc(F)cc3c(=O)c(C(=O)O)cn1c23` (stereo not given), the growth is 108% (inactive). Consider `OCCOCC(F)(F)F`, for which the growth is 113% (inactive). Same read-out and setting: the same measure for `O=C(O)c1cn(C2CC2)c2cc(N3CCN(C(=O)CSc4nc(NS(=O)(=O)c5ccccc5)cc(=O)[nH]4)CC3)c(F)cc2c1=O`: 117% (inactive); for `c1coc(CSc2ncnc3nc[nH]c23)c1`: 95.7% (inactive); for `CN(C)CC/C=C1\c2ccccc2Sc2ccc(Cl)cc21`: 74.1% (inactive). Still for that read-out and setting: as for `O=C(COc1ccc(Cl)cc1)N1CCN(Cc2ccc3c(c2)OCO3)CC1`, the figure is 93.5% (inactive); as for `COc1cc(NS(=O)(=O)c2ccc(N)cc2)ncn1`, 107% (inactive). The same measure, in the same setting: as for `COC(OC)C1(c2ccccc2)NC(=O)NC1=O` (stereo not given), the figure is 102% (inactive).

For `CC(=O)Nc1ccc(OC(=O)c2ccccc2O)cc1`, the growth is 105% (inactive). On the same count and under the same terms, as for `COc1cccc(C2CC(c3cc(OC)c(OC)c(OC)c3)=NN2)c1` (stereo not given), the figure is 89.9% (inactive); as for `COc1cc(C(=O)N2CCN(C(=O)c3cc(OC)c(OCc4ccccc4)cc3N)CC2)c(N)cc1OCc1ccccc1`, 111% (inactive); as for `COc1cc2c(cc1OCCCCC(=O)Nc1ccc(-c3nc4ccccc4s3)cc1)N=C[C@@H]1CCCN1C2=O`, 22.4% (inactive). On to `C=C1C(=O)O[C@H]2[C@H]1CC/C(COC(=O)c1cccc3ccccc13)=C\CC[C@@]1(C)O[C@@H]21`, for which the growth is 84.3% (inactive). Same read-out and setting: as for `COc1ccccc1S(=O)(=O)Nc1ccc2c3c(cc(-c4ccoc4)nc13)C(=O)N2C`, the figure is 59.3% (inactive); as for `C=C1c2c(Cl)ccc(O)c2C(O)=C2C(=O)[C@]3(O)C(O)=C(C(N)=O)C(=O)[C@@H](N(C)C)[C@@H]3[C@@H](O)[C@H]12`, 11.2% (inactive).

For `CN1C(=O)C2(SCC(C(=O)NCC(=O)OC(C)(C)C)N2C(=O)C2CCCCC2)c2ccccc21` (stereo not given), the growth was 99.8% (inactive). On the same count and under the same terms, the same measure for `COc1ccc(/C=C/C(=O)c2ccc(-n3cc(CN4CCN(c5cc6c(cc5F)c(=O)c(C(=O)O)cn6C5CC5)CC4)nn3)cc2)cc1OC`: 67.5% (inactive); for `O=C(Nc1ccc(Cl)c(Cl)c1)Nc1ccc(Cl)c([N+](=O)[O-])c1`: -11.7% (active). Same read-out and setting: the same measure for `Cc1cc[n+](CCCC[n+]2ccc(C)cc2)cc1`: 116% (inactive); for `Cc1cn(C2CC(F)C(CO)O2)c(=O)[nH]c1=O` (stereo not given): 93.1% (inactive); for `COc1cc2ncnc(Oc3ccc(NC(=O)Nc4ccc(C5(C#N)CCCC5)cc4)c4ccccc34)c2cc1OC`: 40.7% (inactive). Still for that read-out and setting: as for `COC(=O)Nc1nc2ccc(Sc3ccccc3)cc2[nH]1`, the figure is 13.5% (inactive).

Another assay deals with IGROV1 ovarian. The assay is described as above. Conditions: 10 µM unless noted.
With `Cc1ccc2c(C3C(C#N)=C(N)Oc4cc5ccccc5cc43)cc(=O)oc2c1` (stereo not given), the growth is 39.7% (inactive).

On to `CCc1cccc(-c2ccccc2)c1`, for which the growth is 107% (inactive). With `CCCCNc1cc(C(=O)O)cc(S(N)(=O)=O)c1Oc1ccccc1`, the growth was 109% (inactive). On to `CC(C)Cn1cnc2c3ccccc3nc(NCn3nc(-c4cc(Cl)cc(Cl)c4Cl)oc3=S)c21`, for which the growth was 51% (inactive).

As for `Cc1ccc(-c2nc3c(N=Nc4ccc(S(N)(=O)=O)cc4)c(N)nn3c(N)c2C#N)cc1`, the growth is 37.4% (inactive).

For the compound `O=C(C[n+]1ccccc1Cl)c1ccc2c(c1)CCCC2`, the growth is 107% (inactive). The same measure, in the same setting: the same measure for `COc1ccc(C2CC(c3cc(Cl)c(C)cc3OC)=NN2c2ccc(S(N)(=O)=O)cc2)cc1OC` (stereo not given): 79.1% (inactive). The same measure, in the same setting: the same measure for `CCN(CC)c1ccc(C2CC(c3cc(OC)c(OC)c(OC)c3)=NN2)cc1` (stereo not given): 17.7% (inactive). With `COC(=O)CCCNS(=O)(=O)c1cc(C(=O)Nc2ccc(NC(=O)c3cc(S(=O)(=O)NCCCC(=O)OC)c(O)c(O)c3O)cc2)c(O)c(O)c1O`, the growth was 100% (inactive). On the same count and under the same terms, the same measure for `CC(NCCC(c1ccccc1)c1ccccc1)c1ccccc1` (stereo not given): 55.6% (inactive). Same read-out and setting: as for `CC/C(=C(\CC)c1ccc(OCCN(CC)CC)cc1)c1ccc(OCCN(CC)CC)cc1`, the figure is 59.9% (inactive); as for `Cc1ccc(N(CC2=NCCN2)c2cccc(O)c2)cc1`, 90.3% (inactive). For `COc1ccc(C[C@H](N)C(=O)N[C@@H]2[C@@H](CO)OC(n3cnc4c(N(C)C)ncnc43)[C@@H]2O)cc1` (stereo not given in full), the growth was -42.3% (active).

With `CC1=C2C(=C[C@@](C)(CO)[C@@H]2OC(=O)N(C)CCN(C)C(=O)OC(C)(C)C)C(=O)[C@](C)(O)C12CC2`, the growth was 9.25% (active). The same measure, in the same setting: as for `CC(=O)N1N=C(CCC(=O)c2nc3ccc([N+](=O)[O-])cc3[nH]2)OC1c1ccc(O)cc1` (stereo not given), the figure is 103% (inactive); as for `CC1CCc2cc(F)cc3c(=O)c(C(=O)O)cn1c23` (stereo not given), 109% (inactive).

As to `OCCOCC(F)(F)F`, the growth was 113% (inactive). `O=C(O)c1cn(C2CC2)c2cc(N3CCN(C(=O)CSc4nc(NS(=O)(=O)c5ccccc5)cc(=O)[nH]4)CC3)c(F)cc2c1=O`: the growth was 98.3% (inactive).

`c1coc(CSc2ncnc3nc[nH]c23)c1`: the growth is 97.1% (inactive).

Take `CN(C)CC/C=C1\c2ccccc2Sc2ccc(Cl)cc21`: the growth was 53.8% (inactive). Consider `O=C(COc1ccc(Cl)cc1)N1CCN(Cc2ccc3c(c2)OCO3)CC1`, for which the growth is 106% (inactive). Still for that read-out and setting: the same measure for `COc1cc(NS(=O)(=O)c2ccc(N)cc2)ncn1`: 118% (inactive).

With `COC(OC)C1(c2ccccc2)NC(=O)NC1=O` (stereo not given), the growth was 142% (inactive). For the compound `CC(=O)Nc1ccc(OC(=O)c2ccccc2O)cc1`, the growth is 115% (inactive).

Turning to `COc1cccc(C2CC(c3cc(OC)c(OC)c(OC)c3)=NN2)c1` (stereo not given), the growth is 99.4% (inactive). In the case of `COc1cc(C(=O)N2CCN(C(=O)c3cc(OC)c(OCc4ccccc4)cc3N)CC2)c(N)cc1OCc1ccccc1`, the growth is 106% (inactive). Same read-out and setting: the same measure for `COc1cc2c(cc1OCCCCC(=O)Nc1ccc(-c3nc4ccccc4s3)cc1)N=C[C@@H]1CCCN1C2=O`: -17.1% (active); for `C=C1C(=O)O[C@H]2[C@H]1CC/C(COC(=O)c1cccc3ccccc13)=C\CC[C@@]1(C)O[C@@H]21`: -68.5% (active); for `COc1ccccc1S(=O)(=O)Nc1ccc2c3c(cc(-c4ccoc4)nc13)C(=O)N2C`: 62% (inactive). The same measure, in the same setting: the same measure for `C=C1c2c(Cl)ccc(O)c2C(O)=C2C(=O)[C@]3(O)C(O)=C(C(N)=O)C(=O)[C@@H](N(C)C)[C@@H]3[C@@H](O)[C@H]12`: -2.89% (active); for `CN1C(=O)C2(SCC(C(=O)NCC(=O)OC(C)(C)C)N2C(=O)C2CCCCC2)c2ccccc21` (stereo not given): 101% (inactive); for `COc1ccc(/C=C/C(=O)c2ccc(-n3cc(CN4CCN(c5cc6c(cc5F)c(=O)c(C(=O)O)cn6C5CC5)CC4)nn3)cc2)cc1OC`: -24.8% (active). Turning to `O=C(Nc1ccc(Cl)c(Cl)c1)Nc1ccc(Cl)c([N+](=O)[O-])c1`, the growth was 15.8% (inactive).

In the case of `Cc1cc[n+](CCCC[n+]2ccc(C)cc2)cc1`, the growth was 99.7% (inactive). On the same count and under the same terms, as for `COc1cc2ncnc(Oc3ccc(NC(=O)Nc4ccc(C5(C#N)CCCC5)cc4)c4ccccc34)c2cc1OC`, the figure is 40% (inactive). The same measure, in the same setting: as for `COC(=O)Nc1nc2ccc(Sc3ccccc3)cc2[nH]1`, the figure is 30.4% (inactive).
